{"source": "PubChem BioAssay (EPA / NIEHS)", "note": "“And” between values parts separate entries of the source, which are not always exact repeats. Equal values may be shown once. The source made the active and inactive calls. The calls were made as follows: active = hit-call score of the fitted dose curve at least 0.9, where 1 is the maximum; inactive = score below 0.9.", "data": [{"read-out": "Matrix Metallopeptidase 1 (MMP1), MMP1 (gene 4312)", "experiment": "BSK_hDFCGF_MMP1: BioMAP Diversity Plus: hDFCGF Assay for Matrix Metallopeptidase 1 (MMP1) Biomarker Activity (AID 2283064)", "settings": "primary human foreskin fibroblasts; actives raise or lower the signal", "experimental": "BSK_hDFCGF is a cell-based, multiplexed-readout assay that uses foreskin fibroblast, a human skin primary cell, with measurements taken at 24 hours after chemical dosing in a 96-well plate.BSK_hDFCGF_MMP1 is an assay component measured in the BSK_hDFCGF assay. It measures MMP-1 antibody related to regulation of gene expression using ELISA technology.Data from the assay component BSK_hDFCGF_MMP1 was analyzed into 1 assay endpoint. This assay endpoint, BSK_hDFCGF_MMP1, was analyzed with bidirectional fitting relative to DMSO as the negative control and baseline of activity. Using a type of binding reporter, gain or loss-of-signal activity can be used to understand changes in the signaling as they relate to the gene MMP1. Furthermore, this assay endpoint can be referred to as a primary readout, because this assay has produced multiple assay endpoints where this one serves a signaling function. To generalize the intended target to other relatable targets, this assay endpoint is annotated to the protease intended target family, where the subfamily is matrix metalloproteinase.\nThe levels of cell surface (or secreted, indicated by the prefix \"s\") biomarker endpoints were measured by ELISA. Overt cytotoxicity to cells in confluent adherent cultures (all systems other than the BT system) was assessed by measuring total protein levels using sulforhodamine B (SRB) staining in parallel cultures at the time of biomarker measurements, indicated as SRB endpoints. For proliferation assays for adherent cell types, individual cell types are cultured at sub-confluence and relative cell numbers quantified by SRB staining at time points optimized for each system (48 h: 3C and CASM3C systems; 72 h: BT and HDF3CGF systems; 96 h: SAg system). SRB was performed by staining cells with 0.1% SRB after fixation with 10% TCA and reading wells at 560 nm.Viability and proliferation of PBMC (T cells) was quantified by Alamar Blue reduction for the SAg and BT systems. For PBMC viability (referred to as PBMC Cytotoxicity within the assay endpoint names), cells were plated (75,000/well in a 96-well plate) and then chemical samples added for 1 h before addition of activators, SEB and TSST-1 (20 ng/mL final concentration each). Cells were incubated for 90 h. Then, Alamar Blue (20 uL/well) (Invitrogen, Cat DAL1100) was added for 6 h, and the plates were read with a fluorescence microplate reader at 546/580 nm (excitation/emission). For PBMC proliferation, cells were plated and activated as above but incubated for only 16 h prior to addition of Alamar Blue. Plates were read after 6 h.", "values": [{"compound": "COc1ccc(OC)c(N=Nc2c(O)ccc3ccccc23)c1", "AC50": "14.2 µM (active)"}, {"compound": "Oc1c(Cl)cc(Cl)c(Cl)c1Cc1c(O)c(Cl)cc(Cl)c1Cl", "AC50": "3.28 µM (active)"}, {"compound": "CC=Cc1ccc(OCC)c(O)c1", "outcome": "inactive"}, {"compound": "O=CN1CCOCC1", "outcome": "inactive"}, {"compound": "C[C@@H]1CCN(C(=O)[C@H](CCCN=C(N)N)NS(=O)(=O)c2cccc3c2NC[C@H](C)C3)[C@@H](C(=O)O)C1", "outcome": "inactive"}, {"compound": "CN(C)C(=O)Nc1ccc(Oc2ccc(Cl)cc2)cc1", "outcome": "inactive"}, {"compound": "C=C(C)C(=O)OCCOCCOCCOCCOC(=O)C(=C)C", "outcome": "inactive"}, {"compound": "COc1ccc(CCN2CCC(Nc3nc4ccccc4n3Cc3ccc(F)cc3)CC2)cc1", "outcome": "inactive"}, {"compound": "CC(=O)Nc1ccc(C(=O)CCl)cc1", "AC50": "10.5 µM (active)"}, {"compound": "CCCCCCCCCCCCCCCC(=O)OC/C=C(C)/C=C/C=C(C)/C=C/C1=C(C)CCCC1(C)C", "outcome": "inactive"}, {"compound": "CC(=O)c1c(C)c([N+](=O)[O-])c(C(C)(C)C)c([N+](=O)[O-])c1C", "outcome": "inactive"}, {"compound": "CS(=O)(=O)OCCCCOS(C)(=O)=O", "outcome": "inactive"}, {"compound": "c1ccc2cc(Nc3ccc(Nc4ccc5ccccc5c4)cc3)ccc2c1", "outcome": "inactive"}, {"compound": "CCC(C)c1cc([N+](=O)[O-])cc([N+](=O)[O-])c1OC(=O)OC(C)C", "note": "(stereo not given)", "AC50": "11 µM (active)"}, {"compound": "CC(CN=Cc1ccccc1O)N=Cc1ccccc1O", "note": "(stereo not given)", "outcome": "inactive"}, {"compound": "C1=CC2C3C=CC(C3)C2C1", "note": "(stereo not given)", "outcome": "inactive"}, {"compound": "CC(C)(N=C=O)c1cccc(C(C)(C)N=C=O)c1", "outcome": "inactive"}, {"compound": "IC(I)I", "outcome": "inactive"}, {"compound": "C=C(C)C(=O)OCC(CC)(COC(=O)C(=C)C)COC(=O)C(=C)C", "AC50": "37.9 µM (active)"}, {"compound": "CC(C)(C)CC(C)(C)c1ccc(OCCOCC[N+](C)(C)Cc2ccccc2)cc1", "AC50": "5 µM (active)"}, {"compound": "Clc1cc(Cl)c(-c2c(Cl)c(Cl)cc(Cl)c2Cl)cc1Cl", "AC50": "18.5 µM (active)"}, {"compound": "C=CC(C)(O)CCC=C(C)C", "note": "(stereo not given)", "outcome": "inactive"}, {"compound": "CN(c1nccc(=O)[nH]1)C1CCN(c2nc3ccccc3n2Cc2ccc(F)cc2)CC1", "outcome": "inactive"}, {"compound": "CC(C=O)Cc1ccc(C(C)(C)C)cc1", "note": "(stereo not given)", "outcome": "inactive"}, {"compound": "Cc1cc(CCC(=O)OCCOCCOCCOC(=O)CCc2cc(C)c(O)c(C(C)(C)C)c2)cc(C(C)(C)C)c1O", "outcome": "inactive"}, {"compound": "CC1(C)C2=CCCC(C)(C)[C@]23CC[C@H]1C3", "outcome": "inactive"}, {"compound": "c1ccc(Oc2ccccc2)cc1", "outcome": "inactive"}, {"compound": "CC1(C)CCC[C@]2(C)[C@H]3CCO[C@]3(C)CC[C@@H]12", "AC50": "35 µM (active) and 36 µM (active)"}, {"compound": "CCN(CC)C(=O)N(CC)CC", "outcome": "inactive"}, {"compound": "CN(C)C(=S)SC(=S)N(C)C", "AC50": "36.2 µM (active)"}, {"compound": "c1ccc(CCc2ccccc2)cc1", "AC50": "36.7 µM (active)"}, {"compound": "C=C(C)[C@H]1CC=C(C)C(=O)C1", "outcome": "inactive"}, {"compound": "O=C(Nc1ccc2c(O)c(N=Nc3ccc(N=Nc4ccc(S(=O)(=O)O)cc4)cc3)c(S(=O)(=O)O)cc2c1)c1ccccc1", "outcome": "inactive"}, {"compound": "CS(=O)(=O)c1ccc(C2=C(c3ccccc3)C(=O)OC2)cc1", "outcome": "inactive"}, {"compound": "O=C1c2ccccc2C(=O)c2c(O)ccc(O)c21", "outcome": "inactive"}, {"compound": "CCCCCCC(CO)CCCC", "note": "(stereo not given)", "AC50": "31.1 µM (active) and 30.7 µM (active)"}, {"compound": "CC(=O)C1(C)CC2=C(CCCC2(C)C)CC1C", "note": "(stereo not given)", "AC50": "12.8 µM (active)"}, {"compound": "O=C1OC2(c3ccccc31)c1ccc(O)c(Br)c1Oc1c2ccc(O)c1Br", "outcome": "inactive"}, {"compound": "CCOC(=O)C(C#N)=C(c1ccccc1)c1ccccc1", "outcome": "inactive"}, {"compound": "CCCCN(CCCC)C(=O)N(CCCC)CCCC", "AC50": "11.5 µM (active)"}]}]}
